HEK cytotox = kills HEK 293 cells. HEK 293 viability, ATP luminescence (CellTiter-Glo), 48-72 h. Potency, µM (highest dose often 115 µM), inactives show at the highest dose activity change, negative = cytotoxicity, actives largely listed as inhibitors. 94,000 tested, 6.6% active; further: nearly all actives have a fitted effect of over 60% in size
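HEK 293 cells at 250 cells/well were exposed to compounds by pintool transfer for 48 or 72 hr at 37 degree Celsius, 5% CO2. Viability was read as ATP-coupled luminescence with CellTiter-Glo after 10 min at room temperature.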
FLuc inh = inhibitors of firefly (Photinus pyralis) luciferase | P08659 | purified P. pyralis luciferase, luminescence, biochemical | Potency, µM (titrated, usually from 115 µM), usual class: inhibitors | 76,000 tested, 2.5% active; further: nearly all actives have a fitted effect of over 65% in size
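Purified P. pyralis luciferase (10nM final) in 50mM Tris acetate pH 7.5, 10mM Mg acetate, 0.01% Tween-20, 0.05% BSA with 10uM D-luciferin and 10uM ATP. Compounds titrated qHTS. Luminescence imaged on CCD.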
GPT2 inhibitor = inhibitors of human GPT2 alanine aminotransferase; Q8TD30; Recombinant GPT2, coupled pyruvate oxidase/HRP Amplex Red fluorescence; Potency, µM (titrated, usually from 57.7 µM), inactives show top-dose activity change, negative = inhibition, most hits filed as inhibitors; 100,000 tested, 0.25% active; further: nearly all actives have a fitted effect of over 60% in size
Target sequence (Q8TD30 whole entry, looked up): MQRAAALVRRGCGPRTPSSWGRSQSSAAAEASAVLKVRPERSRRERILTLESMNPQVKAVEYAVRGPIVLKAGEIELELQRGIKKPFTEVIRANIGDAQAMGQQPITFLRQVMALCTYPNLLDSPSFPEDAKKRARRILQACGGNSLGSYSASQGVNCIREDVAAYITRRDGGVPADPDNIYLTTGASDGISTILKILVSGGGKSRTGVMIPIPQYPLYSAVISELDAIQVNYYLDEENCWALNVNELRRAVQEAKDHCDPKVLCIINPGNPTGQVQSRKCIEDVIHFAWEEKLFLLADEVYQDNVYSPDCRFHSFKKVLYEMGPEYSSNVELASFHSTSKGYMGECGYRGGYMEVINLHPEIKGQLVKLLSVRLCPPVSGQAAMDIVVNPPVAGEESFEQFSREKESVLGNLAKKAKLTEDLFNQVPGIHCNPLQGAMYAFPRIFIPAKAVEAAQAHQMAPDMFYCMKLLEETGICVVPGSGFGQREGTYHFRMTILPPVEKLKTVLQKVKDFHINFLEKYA
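Fluorescence read-out: pyruvate from GPT2 turnover coupled to pyruvate oxidase, HRP and Amplex Red (0.2mM ThPP, 0.2U/mL PO and HRP, 50uM Amplex final). Substrates 250uM a-KG, 2mM L-alanine; enzyme 10ng/uL; 30 min RT.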
3T3 cytotox = cytotoxic compounds in NIH 3T3 cells | Potency, µM (series often up to 96.7 µM), for inactives: at the highest dose activity change, negative = cytotoxicity, actives largely listed as inhibitors | 94,000 tested, 4.3% active | AID 1345082 | NIH 3T3 viability, CellTiter-Glo ATP luminescence, 48-72 h; further: nearly all actives have a fitted effect of over 55% in size
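Cytotoxicity is measured as loss of cellular ATP: NIH 3T3 cells (400/well) are exposed to compound for 48 or 72 hr at 37 °C, then CellTiter-Glo luminescence is imaged after 10 min at room temperature.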
NPR1 antag = antagonists of human natriuretic peptide receptor Npr1; P16066; HEK293 hNpr1 GloSensor cGMP, ANP-stimulated luminescence; Potency, µM (highest dose often 46.3 µM), inactives show top-dose activity change, negative = inhibition, most hits filed as inhibitors; 76,000 tested, 1.6% active; calls by dose curve; further: nearly all actives have a fitted effect of over 60% in size
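HEK293 cells stably expressing human Npr1 and cGMP GloSensor pGS-40F, loaded 2 h with 2% GloSensor reagent, given compound 30 min at room temperature. Luminescence read before and 20 min after 0.1 nM hNppA.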
* = called active by the depositor; i = inactive; ? = inconclusive; . = not tested or not shown; [ ] = dose if it differs, or a comment. Only some compounds are listed: those with a hit (about 10% of all), similar ones and a draw of the others. Unless noted, the call rests on the fitted dose curve; in most records, active means well fitted curve in the direction sought with a large enough effect; inconclusive means small, poorly fitted or top-dose-only effect, or another doubt; inactive means no such curve, though single readings can be large; an effect the other way counts as inactive or inconclusive. On the % scale 0 is the no-effect control and ±100 the full control effect; potency means the concentration at half of the fitted maximal effect.

SMILES | HEK cytotox | FLuc inh | GPT2 inhibitor | 3T3 cytotox | NPR1 antag
c1csc(CN2Cc3[nH]cnc3C[C@H]2c2nc(-c3ccc4ccccc4c3)no2)c1 | 50.1µM* | i | 2.4%[88.5 µM] | ? | -24.0%[70.6 µM]
CC1(C)C(=O)N(CCOc2ccccc2)[C@H]2CN(c3cccc(C(F)(F)F)c3)C[C@@H]2[S+]1(=O)[O-] | 17.8µM* | i | -17.3% | 11.2µM* | 2.3%
COCCNC(=O)c1cc(-c2ccccc2F)cc2c1OCCN2Cc1cccnc1 | ? | i | 2.0%[88.5 µM] | 89.1µM* | -17.8%[70.6 µM]
O=C(CCC1CCCCC1)NC1CCN(c2ccc(=O)n(CC3CC3)n2)CC1 | ? | i | 2.4% | ? | ?
Cc1cc(Cn2cc3c4c(cccc42)[C@H](CC(C)C)N[C@H](C(=O)NC2CCCC2)C3)no1 | 39.8µM* | i | 3.0%[88.5 µM] | 31.6µM* | -0.7%[70.6 µM]
COc1ccc(C(=O)N2CCC(n3nccc3NC(=O)c3cccc(F)c3)CC2)cc1C | -14.1% | i | -12.5% | -21.4% | -2.2%
Fc1ccc(CN2CC[C@H](c3nnc(Cc4ccccc4)o3)C2)cc1F | ? | i | -27.6%[88.5 µM] | ? | 0.3%[70.6 µM]
COc1cccc(C(=O)NC2CCN(c3nccc(Nc4ccc(C)cc4)n3)CC2)c1 | ? | . | i | 39.8µM* | .
O=C1[C@@H]2C[C@@H](CN2Cc2ccc3c(c2)OCO3)Oc2ccccc2N1Cc1ccccn1 | 79.4µM* | i | i | ? | -17.8%[70.6 µM]
COCCN1C(=O)c2ccccc2C(C(=O)Nc2nnc(COC)s2)C12CCCCC2 (centres undefined) | -9.2% | i | -2.6% | ? | -3.6%
O=c1cc(-c2cccnc2)oc2c(NCc3ccc(F)cc3)nccc12 | -58.3%[172 µM] | i | 3.0%[88.5 µM] | 50.1µM* | -5.4%[70.6 µM]
CCCN(CC1CC1)C(=O)C1CCCCC(=O)N1Cc1cccc(OC)c1 (centres undefined) | -25.0% | i | -18.1% | -12.9% | -1.0%
Cn1ccc2c(C(=O)NCc3cccnc3)nc(-c3cccc(F)c3)cc21 | 89.1µM* | i | -1.2%[88.5 µM] | ? | ?
COc1ccc(Cn2c(C3CCN(C(=O)Cc4ccc(Cl)cc4)CC3)n[nH]c2=O)cc1 | ? | i | -17.2% | 35.5µM* | -13.0%
O=C(N[C@H]1C[C@H]2C(=O)Nc3ccc(-c4cccs4)cc3C(=O)N2C1)c1ccccc1 | 31.6µM* | i | i | ? | ?
CC1(O)CCCN(Cc2cc3cc4c(cc3nc2-c2ccc(Cl)cc2)OCO4)C1 (centres undefined) | ? | 31.6µM* | 0.8% | ? | -2.4%
O=C(c1csc(-c2cccs2)n1)N1CCC2(CCCO2)CC1 | ? | 35.5µM* | i | ? | 3.0%
O=C(NC1CC1)c1nc(-c2ccccc2)c2ccccn12 | 63.1µM* | i | i | ? | 3.6%[70.6 µM]
O=C1[C@@H]2C[C@@H](CN2Cc2ccc(F)c(F)c2)Oc2ccccc2N1Cc1ccccn1 | ? | i | ? | ? | -10.1%[70.6 µM]
O=C(C1CCN(c2nc3ncccc3o2)CC1)N1CCC(Cc2ccccc2)CC1 | ? | . | i | ? | .
c1ccc(CN(Cc2ccccn2)[C@H]2C[C@H]3CCOC[C@@]3(c3ccccc3)C2)cc1 | 50.1µM* | . | . | ? | .
COc1ncccc1-c1cc2c(nc1-c1ccccc1)nc(C(=O)NCCN(C)C)n2C | ? | i | 1.5%[88.5 µM] | ? | -15.0%[70.6 µM]
COC(=O)[C@@H]1Cc2c([nH]c3ccccc23)[C@H]2C[C@H](NCCCn3ccnc3)C[C@@H](c3ccccc3F)N21 | ? | i | 3.9% | 5.01µM* | -0.3%
O=C(NCCc1noc(-c2ccncc2)n1)C1CCOC1 (centres undefined) | -9.2% | i | i | -4.8% | -23.9%
COc1ccc(C(=O)N2CCc3nc(-c4ccc(Cl)cc4)nc(-c4ccccc4)c3C2)cc1 | 39.8µM* | i | i | ? | 6.1%
NC(=O)c1cc(-c2ccccc2F)cc2c1OCCN2Cc1cccnc1 | ? | i | -0.7%[88.5 µM] | ? | -18.4%[70.6 µM]
CCC1(N2CCN(C(=O)CCc3c[nH]c4ccccc34)CC2)CCN(S(C)(=O)=O)C1 (centres undefined) | -25.4% | i | i | -13.7% | -18.3%

Screens (PubChem BioAssay)
